Broadly, the % Inhibition is the change of the read-out against control, counted positive when it falls.

Hit rate of the full screen: of about 4,800 compounds, about 410 (8.5%) showed an effect of 50% or more. Shown is part of a subset that was picked to be rich in strong results.

We go through 68 compounds from ChEMBL document CHEMBL4888484, “Replenishing the malaria drug discovery pipeline: Screening and hit evaluation of the MMV Hit Generation Library 1 (HGL1) against asexual blood stage Plasmodium falciparum ,using a nano luciferase reporter read-out” (2022).

This assay concerns Plasmodium falciparum. Briefly: Confirmatory screen in NF54 pLDH assay, in single point, at 2uM, 72h. The format is functional, Erythrocyte. The note with it: timepoint 72 hour.
Take `CCCOc1cccc2c(NC3CCN(CCOC)CC3)ccnc12`: the “% Inhibition” value is on record as 48%.
For the compound `O=C(CCC(=O)Nc1cccnc1)NCc1ccc2c(c1)OCO2`, the “% Inhibition” value is listed as 6%.
Next, `O=C(NC1CCCNC1=O)NC1CCCC1c1ccc(Cl)cc1` (stereo not drawn): 10%; `Oc1cccc(CN2CCC3(CC2)C[C@H](c2ccccc2)CN(C2CC2)C3)c1`: 29%; `COc1cc(CNCCN2CCOCC2)ccc1OCc1ccc(C)cc1`: 10%.
Next, `COc1ccc(CCNC(=O)c2cc3c(=O)[nH]c(C)cn3n2)cc1OC`: 8%; `COc1cccc(NC(=O)N2C[C@@H]3C[C@H](NS(C)(=O)=O)[C@H]2C3)c1`: 8%.
Next, `O=C(Nc1ccc(OC(F)F)cc1)c1cc(C2CC2)nc2c1c(C1CC1)nn2-c1ccccc1`: -5%; `O=C(NC1CCN(Cc2ccco2)CC1)c1ccco1`: -2%; `CCCN(CCC)CCN1C(=O)[C@@H]2C(C(=O)Nc3cc(Cl)cc(Cl)c3)[C@@H]3C=C[C@]2(O3)C1C(=O)NC1CCCCC1` (stereo partly drawn): 50%.
Turning to `N#Cc1c(-c2ccccc2)cc(-c2ccccc2)n(C(=O)c2ccc(F)cc2)c1=O`, the “% Inhibition” value is recorded as 9%.
For the compound `CCN(C)C1(CNC(=O)c2ccc(-c3cc(F)ccc3O)cc2)CCCC1`, the “% Inhibition” value is 11%.
To `C[C@H](Oc1ccc(F)cc1)C(=O)N1CCC(c2nc3cc(Cl)ccc3s2)CC1` belongs -1%.
Next, `Cc1cc(NC(=O)NC(C)C)c2[nH]c(C(=O)N3CCOCC3)c(-c3ccccc3)c2c1`: 9%; `COc1cc(N2CCn3c(nc4cc(Cl)ccc43)C2)ccc1NC(=O)c1ccccc1OC`: -10%.
To `Cc1ncsc1COC(=O)c1ccnc(N(C)C)c1` belongs 10%; to `Cc1nc2ccc(Cl)cc2c(-c2ccccc2)c1C1=NN(S(C)(=O)=O)[C@H](c2ccccc2Cl)C1`, -14%; to `CNc1nc(Nc2ccc3c(c2)OCCO3)nc2ccccc12`, 103%.
In the case of `Fc1cccc(F)c1-n1c(CN2CCCCC2)csc1=S`, the “% Inhibition” value is listed as -5%.
Next, `O=c1[nH]cnc2c1nc(N1CCCCC1)n2C1OC(CO)C(O)C1O` (stereo not drawn): 3%.
Next, `Nc1ccccc1-c1nc(Nc2ncccn2)n[nH]1`: 7%; `Oc1ccc(-n2c(-c3ccccc3)ccc2-c2ccccc2)cc1`: 12%.
Next, `Cc1cnccc1NCCNC1CCN(c2ccc(Cl)cc2)CC1`: 96%.
As for `CCN(C[C@H]1CCCO1)C(=O)c1cnc(Cc2ccccc2)s1`, the “% Inhibition” value came out at -15%.
Take `Cc1ccc(OCCNc2cc([C@H]3C[C@H](N)C3)nc(C3CC3)n2)cc1C`: the “% Inhibition” value is 25%.
Regarding `CN1CCN(c2nc(-c3cccc(C(F)(F)F)c3)nc3c2cnn3Cc2ccccc2)CC1`, the “% Inhibition” value turned out to be -3%.
To `CCCn1ccnc1-c1cn(Cc2cc3ccccc3[nH]2)nn1` belongs 54%; to `Cc1ccc2nc(O)c3nnc(C)n3c2c1`, 15%; to `Nc1nc(C2CC(N)C2)cc(N2CCC(Oc3ccccc3Cl)CC2)n1` (stereo not drawn), 65%.
For `CC(=O)Nc1cccc(C#CCN2CCN(c3ccc(F)cc3)CC2)c1`, the “% Inhibition” value turned out to be 13%.
Next, `CC(C)C(CNCc1nnn(C)n1)C(C)C`: 11%; `O=C(c1ccccc1Cl)N1CCC[C@H](n2cnc3ccccc3c2=O)C1`: -12%.
To `COc1c[nH]c(C(=O)NC2CCN(Cc3ccccc3)CC2)cc1=O` belongs 1%.
To `C[C@@H]1C[C@@H](Nc2ccccc2)c2ccccc2N1C(=O)COc1ccc(Br)cc1` belongs 10%; to `CCc1ccc(NC(=O)[C@H](C)N2CCC(NS(=O)(=O)c3cccs3)CC2)cc1`, 77%.
As for `CS(=O)(=O)Nc1nc2ccc(NC(=O)c3cc(-c4ccccc4)nc4ccccc34)cc2s1`, the “% Inhibition” value is given as 3%.
Next, `Cc1ccc(C(=O)N[C@@H](C)CCc2ccccc2)cc1S(=O)(=O)N1CCN(C)CC1`: -22%; `CC(=O)N(C)CC(=O)Nc1ccccc1NCC1CCCCC1`: 12%; `CCOc1ccc(-c2cc3c(=O)n(CCC(=O)N4CCCC4)ccn3n2)cc1`: 7%.
On to `Cc1ccc(S(=O)(=O)N2CCN(C(=O)c3cc(C4CC4)nc4c3c(C)nn4C(C)C)CC2)cc1`, for which the “% Inhibition” value was determined as 13%.
`O=C(C1CCC1)N1CCC[C@H]1c1nc(C2CCOCC2)no1`: the “% Inhibition” value was 12%.
`N#CCc1ncc(CCN2C(=O)c3ccccc3C2=O)s1`: the “% Inhibition” value was 7%.
Next, `Brc1cnn(Cc2cnc(NC3C4CCOC4C34CCC4)s2)c1` (stereo not drawn): 4%; `CCc1nn(C)cc1CN(Cc1cccc(O)c1)C1CCC(O)CC1` (stereo not drawn): -8%; `CCCS(=O)(=O)NC1CCC2(CC1)OCCO2`: -18%.
To `O=C(NC(C1CC1)C1CC1)c1ccsc1` belongs -23%; to `Cc1cc(-c2ccccc2)nc2sc(-c3ccccc3)c([O-])[n+]12`, 5%.
Next, `Cc1nn(C)cc1-c1n[nH]cc1Br`: 7%.
With `COc1ccc(-c2cc3nn(CC(=O)NCCC(C)C)c(=O)n3c(C)n2)cc1`, the “% Inhibition” value is listed as 1%.
To `O=C1CCCN1c1ccc(-c2csc(C3CC3)n2)cc1` belongs -12%; to `Cc1ccc(C)c(C(=O)Cn2nc3ccc(-c4ccc(Cl)cc4)nn3c2=O)c1`, 6%; to `Cc1noc(C)c1NS(=O)(=O)c1ccc2c(c1)OCCCO2`, 0%.
Next, `CC(=O)Nc1ncc(Br)cc1C`: 3%; `CO/N=C(\Nc1cc(C)ccc1C)c1nonc1N`: 16%; `Cc1cc(N(C)CCC2CC2)nc([C@H](C)N(C)CCC2CC2)n1`: 61%.
Next, `O=C(NCC(N1CCOCC1)C(F)(F)F)C1CC12CCOC2` (stereo not drawn): 14%; `Cc1cc(C)cc(-c2cc3nc(C)cc(N4CCC(C(=O)NCc5cccc(F)c5)CC4)n3n2)c1`: 67%; `NC(=O)c1ccc(C(F)(F)F)n(C[C@H](O)c2cc(Cl)ccc2Cl)c1=O`: 60%.
As for `CNC(=O)[C@@H]1C[C@H](NCc2cc(OC)c(OC)c(OC)c2)CN1CC(c1ccccc1)c1ccccc1`, the “% Inhibition” value turned out to be 50%.
Next, `Cc1nn(Cn2nc(-c3ccc(F)cc3)c(Br)c2-c2ccc(F)cc2)c(C)c1Cl`: 6%.
As to `Cc1ccn2c(CN3CCN([C@H]4CCN(Cc5ccccc5)C4)CC3)c(C)nc2c1`, the “% Inhibition” value is on record as 9%.
To `O=C(Nc1ccccc1)c1ccc2c(c1)C(=O)N(CCc1ccccc1)C2=O` belongs -15%; to `Cc1n(CC(=O)c2ccccc2)c2ccccc2[n+]1CC(=O)c1ccccc1`, 66%.
`CCn1nccc1C(=O)N1CC[C@H](CC(=O)NCc2ccncc2)C1`: the “% Inhibition” value is 6%.
To `CCc1ccc(C2=Nc3cccnc3N(CC(=O)Nc3c(C)cc(C)cc3C)C(=O)C2)cc1` belongs 2%; to `O=C(OCc1cncs1)c1ccccc1`, 10%.
To `c1ccc(Oc2ccc(CNCc3nnc4n3CCCCC4)o2)cc1` belongs 9%; to `O=C(NCC1CCCCC1O)c1cnn2ccncc12` (stereo not drawn), -5%.
